This excerpt belongs to a sample that is enriched for hits.
ST2 inh = inhibitors of human ST2 (IL1RL1) binding to IL-33, primary screen, biochemical, AlphaLISA. Interleukin-1 receptor-like 1 (Homo sapiens), Q01638. 2.3% of 78,000 active. AlphaLISA ST2-Fc/biotin-IL-33 interaction, 1 h. inhibition, % for hits at 17 µM. AID 1259354, 2018; in the data active = inhibition above about 30%
Target sequence (Q01638 whole entry, looked up): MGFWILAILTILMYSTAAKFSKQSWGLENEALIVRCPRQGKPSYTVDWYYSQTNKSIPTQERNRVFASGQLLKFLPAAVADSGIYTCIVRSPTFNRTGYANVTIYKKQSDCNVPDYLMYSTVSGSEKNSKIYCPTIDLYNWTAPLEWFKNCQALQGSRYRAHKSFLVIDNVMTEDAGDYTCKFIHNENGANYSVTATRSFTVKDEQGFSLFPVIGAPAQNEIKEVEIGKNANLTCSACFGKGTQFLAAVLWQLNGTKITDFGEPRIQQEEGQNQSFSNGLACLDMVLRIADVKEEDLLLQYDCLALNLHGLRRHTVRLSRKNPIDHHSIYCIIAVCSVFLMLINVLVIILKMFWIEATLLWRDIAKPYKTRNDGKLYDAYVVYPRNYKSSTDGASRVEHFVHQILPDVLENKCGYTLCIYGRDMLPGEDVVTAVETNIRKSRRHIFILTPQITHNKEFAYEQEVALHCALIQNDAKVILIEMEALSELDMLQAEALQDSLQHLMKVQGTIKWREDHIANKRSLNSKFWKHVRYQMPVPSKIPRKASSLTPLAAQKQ
The depositor's hits bear a star; i = inactive.

SMILES | ST2 inh
COc1ccccc1NC(=O)[C@@H]1C2c3ccccc3C(c3ccccc32)[C@H]1C | i
CC1=NN(c2ccc(Cl)c(Cl)c2)C(=O)/C1=C/c1ccccc1 | i
O=C1N(Cc2cccnc2)C(=O)C2(CCN(Cc3ccccc3Cl)CC2)N1CCc1ccccc1 | i
O=C(c1ccc2nc(C3CC3)oc2c1)N1CCC(N2CCSCC2)CC1 | i
CC(C)Oc1ccc(C(O)=C2C(=O)C(=O)N(c3nccs3)C2c2ccc([N+](=O)[O-])cc2)cc1 (stereo not given) | 35.0%*
CCOc1ccc(/C=C2\N=C(c3ccccc3Cl)OC2=O)cc1 | i
CC(=O)Nc1ccc(NC[C@@H]2C=C(C)[C@H](Cc3nnc(-c4cccnc4)o3)C[C@H]2C(C)C)cn1 | i
CCC(CC)C(=O)NC[C@H]1O[C@@H](CC(=O)N2CCN(c3ccccc3)CC2)[C@H](O)[C@@H]1O | i
O=C(CCS(=O)(=O)c1cccc2nonc12)NCCc1ccccc1 | i
CC1=C[C@@H](CNC(=O)c2ccc(C#N)cc2)[C@H](C(C)C)C[C@H]1CC(=O)NCCN(C)C | 31.0%*
O=C(CSc1cccc(-c2ccccc2)n1)c1cccs1 | i
CN(Cc1ccccc1)C(=O)C[C@@H]1O[C@H](CNC(=O)c2ccco2)[C@@H](O)[C@H]1O | i
Cc1ccc(N2C(=O)[C@H]3C4c5ccccc5C(CO)(c5ccccc54)[C@H]3C2=O)c(Br)c1 | i
COc1ccccc1Nc1nc(-c2ccc(F)cc2)cs1 | i
CN1CCC2(CC1)CN(C(=O)c1cc(-c3ccc(O)cc3)n[nH]1)CCCN2C | i
Cc1noc(C)c1-n1c(CCCN2CCOCC2)n[nH]c1=O | i
CN(CCCC(=O)O)c1nc(-c2cccc([N+](=O)[O-])c2)cs1 | i
O=C(CN1C(=O)/C(=C\c2cccc(Cl)c2)Sc2ccccc21)NCCN1CCCC1 | i
COc1ccc(C(=O)N(c2ccc(F)cc2)C2C=CS(=O)(=O)C2)cc1 (stereo not given) | i
Cn1cc(C(=O)NCCSc2cn[nH]n2)c2ccccc21 | i
CCOc1ccccc1/C=C1\N=C(c2ccc(OC)c([N+](=O)[O-])c2)OC1=O | i
CCCCN1C(=O)S/C(=C\c2cc(C)n(C)c2C)C1=O | 39.0%*
COc1cccc(NC2=C(N3CCOCC3)C(=O)c3ccccc3C2=O)c1 | 71.0%*
COc1ccc(Cn2cnc([N+](=O)[O-])c2)cc1Br | i
O=C(Nc1cccc(-c2nc3ncccc3o2)c1)c1ccc(OCc2ccccc2)cc1 | 33.0%*
SMILES | ST2 inh
COC(=O)[C@@H]1Cc2ncn(Cc3ccc(OC)cc3)c2CN1Cc1cccc(C#N)c1 | 41.0%*
O=C(c1ccc2nc3ccsc3c(=O)n2c1)N1CCN(Cc2ccccc2)CC1 | i
CC(C)C(=O)N1c2ccccc2NC2=C(C(=O)CCC2)C1c1ccco1 (stereo not given) | 30.0%*
COC(=O)C1=C(NC(=O)c2ccccc2F)CCS1 | 39.0%*
COc1cccc(CN2CCCC(O)(CN3CCCNCC3)C2=O)c1OC (stereo not given) | i
Cc1c(C#N)c2ccccc2n1CC(=O)NCC1CCCO1 (stereo not given) | i
O=[N+]([O-])c1ccccc1/C=C/c1ccc2cccc(O)c2n1 | 41.0%*
COc1ccc(-n2c(C)c([N+](=O)[O-])c3ccc(O)cc32)cc1 | i
CN(C)c1ccc(C2Nc3ccc4ncccc4c3C3=C2C(=O)CC(C)(C)C3)cc1 (stereo not given) | i
NNC(=O)c1ccc(Oc2ccc(C(=O)NN)cc2)cc1 | i
Nc1ccc(-c2cc(-c3ccccc3)nc(-c3ccc(N)cc3)n2)cc1 | i
N#Cc1ccc(C(=O)Nc2ccc(-c3nc4ccccc4s3)cc2)cc1 | 32.0%*
O=C(CN1C(=O)/C(=C/c2ccccc2F)Sc2ccccc21)N1CCCC1 | 33.0%*
COCCOCC(=O)N1CCOc2c(O)cc(-c3ccc(C)cc3)cc2C1 | i
Cc1ccc(N2C(=O)CC(Sc3nc4ccccc4o3)C2=O)cc1 (stereo not given) | i
COc1ccc(-c2cc(NCc3cccnc3)nc3[nH]ccc23)cn1 | i
C(=C\c1ccccc1)/CN1CCN(Cc2c[nH]c3ccccc23)CC1 | i
CCOC(=O)C1=C(C)Nc2nc(SCc3ccccc3F)nn2C1c1ccc(OC)cc1 (stereo not given) | i
Cc1cc2c(c(=O)o1)C(c1ccccc1OCc1ccccc1Cl)C(C#N)=C(N)O2 (stereo not given) | i
C1=CC2C(C1)C1CC2C2N=NN(c3ccccc3)C12 (stereo not given) | i
COc1ccc(/C=C2\SC(N)=NC2=O)cc1OCc1ccc(Cl)cc1 | i
CCSc1nc2c(c(=O)[nH]1)C(c1ccccc1OC)C1=C(CCCC1=O)N2 (stereo not given) | i
CSc1ccc(C2Nc3ccccc3C(=O)N2c2ccc(C)cc2)cc1 (stereo not given) | i
Cn1cc(NC(=O)CN2CCCC(C(=O)c3ccc4ccccc4c3)C2)cn1 (stereo not given) | i
CCc1c(C)sc(NC(=O)c2cc(-c3ccc(F)cc3)on2)c1C#N | i
O=C(O)c1ccc2c(c1)N(Cc1ccccc1)C(=O)CS2 | i
Cc1ccc(S(=O)(=O)N2CCCCC2)cc1C(=O)NC1CCCCC1 | i
